{
  "source": "PubChem BioAssay (NCI)",
  "note": "The panel holds about 83,000 compounds, 20% with a hit somewhere; the sample as a whole holds those more often.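 Values shown are percent growth following 48 h exposure of cells in 96-well plates to a single concentration of compound; below 10 was considered active.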 Values without a mark were called inactive. Activity calls are given as the source filed them.",
  "data": [
    {"test_system": "HCC-2998 colon", "assay": "NCI-60 one-dose screen, 48 h (100 = growth as untreated, 0 = no growth, -100 = all killed)", "details": "10 µM unless noted", "values": [
      {"smiles": "CC(=O)Nc1c(Cl)cc2c(c1Cl)Cc1ccccc1-2", "growth": "107%"},
      {"smiles": "Clc1ccc(C2c3ccccc3-c3nccn32)c(Cl)c1", "note": "(stereo not given)", "growth": "99%"},
      {"smiles": "Cc1ccccc1NC(=O)N/C(N)=N/c1nc2ccccc2s1", "growth": "17.2%"},
      {"smiles": "O=[N+]([O-])c1cc([N+](=O)[O-])c(N2CCCC2)cc1NN=C(c1ccc(O)cc1)c1ccc(O)cc1", "growth": "4.45% (active)"},
      {"smiles": "CCCCc1ccc(C(N)=O)nc1", "growth": "110%"},
      {"smiles": "O=C(c1ccc(N2CCOCC2)cc1[N+](=O)[O-])N1CCOCC1", "growth": "108%"},
      {"smiles": "Cc1cc(C)c(C(=O)c2cccs2)c(C)c1", "growth": "106%"},
      {"smiles": "CC(C)N(Cc1ccccc1)c1c(Cl)ssc1=O", "growth": "113%"},
      {"smiles": "c1ccc(-c2oc(-c3ccccc3)c3ccccc23)cc1", "growth": "107%"},
      {"smiles": "N#Cc1c(-c2ccccc2)cc(-c2ccccc2)n(CC(=O)O)c1=O", "growth": "82.4%"},
      {"smiles": "Oc1c(N=Nc2nn[nH]n2)ccc2ccccc12", "growth": "103%"},
      {"smiles": "CCOC(=O)C(C(=O)OCC)C1CCCCC1", "growth": "111%"},
      {"smiles": "CNCCCn1c2c(c3ccc(F)cc3c1=O)C(=O)c1cc(OC)cnc1-2", "growth": "8% (active)"},
      {"smiles": "O=C1NC(=O)/C(=C/c2ccc(Cl)cc2Cl)N1", "growth": "102%"},
      {"smiles": "Nc1c(C(=O)Nc2cccc(Cl)c2)sc2nc3c(cc12)C(O)CCC3", "note": "(stereo not given)", "growth": "24.9%"},
      {"smiles": "CCN(CC)CCCCCCCNc1c2ccc(Cl)cc2nc2ccc(OC)cc12", "growth": "-78.9% (active)"},
      {"smiles": "Cn1c(N2N=C(c3ccc(Cl)cc3)CC2c2ccccc2)nc(-c2ccccc2)c(C#N)c1=O", "note": "(stereo not given)", "growth": "82.3%"},
      {"smiles": "C[C@H]1C(=O)N2c3ccccc3[C@@]3(O)C[C@@H](n4cnc5ccccc5c4=O)C(=O)N1[C@@H]23", "growth": "98.5%"},
      {"smiles": "O=C1/C(=C\\c2coc3ccccc3c2=O)c2ccccc2N1c1c(Cl)cccc1Cl", "growth": "53%"},
      {"smiles": "Oc1c(Cl)cc(Cl)c(Cl)c1Cc1c(O)c(Cl)cc(Cl)c1Cl", "growth": "7.48% (active)"},
      {"smiles": "COc1ccc(C2=NN(C(N)=S)C(c3ccc4c(c3)OCO4)C2)cc1", "note": "(stereo not given)", "growth": "-24.7% (active)"},
      {"smiles": "CC[C@H]1CN2CCc3cc(OC)c(OC)cc3C2C[C@@H]1CC1NCCc2cc(OC)c(OC)cc21", "note": "(stereo not given in full)", "growth": "-47.8% (active)"},
      {"smiles": "COc1cccc(C2=NN(C(C)=O)C(c3cc(OC)c(OC)c(OC)c3)C2)c1", "note": "(stereo not given)", "growth": "15.7%"},
      {"smiles": "CC(=O)O[C@H]1CC[C@@]2(C)C(=CC[C@@H]3[C@@H]2CC[C@]2(C)C(c4cccnc4)=CC[C@@H]32)C1", "growth": "65.1%"},
      {"smiles": "Cc1cc2c(cc1C)[n+](Cc1ccc3ccccc3c1)cn2Cc1ccc2ccccc2c1", "growth": "-69.6% (active)"},
      {"smiles": "N/C(=N\\C(N)=N\\c1nc2ccccc2s1)c1ccnc(Cl)c1", "growth": "62.7%"},
      {"smiles": "CC(=O)OC1Oc2cc(C)c(C)cc2-c2oc(=O)c(-c3ccccc3)cc21", "note": "(stereo not given)", "growth": "41.4%"},
      {"smiles": "O=C(N/N=C/c1cccc(O)c1O)c1ccccc1", "growth": "8.51% (active)"},
      {"smiles": "CN[C@@H]1C(OC2[C@H](O[C@H]3[C@H](O)[C@@H](O)[C@H](N=C(N)N)[C@@H](O)[C@@H]3N=C(N)N)OC(C)[C@]2(O)CO)OC(CO)C(O)C1O", "note": "(stereo not given in full)", "growth": "97.5%"},
      {"smiles": "CN(C)c1ccc(-c2nc3ncc(Br)cc3o2)cc1", "growth": "85%"},
      {"smiles": "O=C(C(=O)N1CCOCC1)c1cn(CCCn2cc(C(=O)C(=O)N3CCOCC3)c3ccccc32)c2ccccc12", "growth": "108%"},
      {"smiles": "C[N+]1(C)C2CC[C@@H]1CC(OC(=O)C(O)c1ccccc1)C2", "note": "(stereo not given in full)", "growth": "96.6%"},
      {"smiles": "Cn1ccnc1C(=O)/C=C/c1ccc(C(=O)Nc2nc3ccccc3[nH]2)cc1", "growth": "45.4%"},
      {"smiles": "COc1ccc(/C=C2\\CCc3ccccc3C2=O)cc1", "growth": "80.4%"},
      {"smiles": "CCSc1nc(Nc2ccc(S(=O)(=O)Nc3ccon3)cc2)c(C#N)c(-c2cccc(Br)c2)n1", "growth": "106%"},
      {"smiles": "COc1ccc(C2CC(c3ccc4c(c3)OCO4)=NN2C=O)cc1", "note": "(stereo not given)", "growth": "102%"},
      {"smiles": "CSc1nc2nc3c(c(-c4ccc(C)cc4)c2c(=O)[nH]1)CN(C)C/C3=C\\c1ccc(C)cc1", "growth": "96.5%"},
      {"smiles": "O=c1oc2c(cc1-c1ccc([N+](=O)[O-])cc1)C(O)Oc1ccccc1-2", "note": "(stereo not given)", "growth": "94.3%"},
      {"smiles": "COc1ccccc1-n1c(-c2ccc(O)cc2C)cn2c3c(=O)[nH]c(=O)n(C)c3nc12", "growth": "104%"},
      {"smiles": "CCOc1cc(/C=C/C(=O)CC(=O)/C=C/c2ccc(OC(=O)CNCCN(CC)CC)c(OCC)c2)ccc1OC(=O)CNCCN(CC)CC", "growth": "-71.2% (active)"}
    ]}
  ]
}
